66 molecules from ChEMBL document CHEMBL4513216, “Probing the Open Global Health Chemical Diversity Library for Multistage-Active Starting Points for Next-Generation Antimalarials” (ACS Infect Dis, 2020) can be followed below.

Each structure is given as a SMILES string. Among all 69,000 compounds or so, about 8,600 (12%) showed an effect of 50% or more. Shown is part of a subset that was picked to be rich in strong results.

The test has as its system Plasmodium berghei. In words: Screen against P. berghei liver stage (PbLuc), transformed with Luciferase, at 10uM. The format is functional, HepG2. The note with it: tested at 10 uM.
As for `COc1ccc(C(C(=O)O)N2CCCN(C3CCCCC3)CC2)cn1` (stereo unspecified), the INHIBITION is given as 32.7%. With `O=C(Cn1cnc2ccsc2c1=O)c1ccc2c(c1)OCCO2` the figure was -73.1%. With `Cc1cc(C2CCN(S(=O)(=O)N(C)C)CC2)ccn1`, the INHIBITION was 9.05%. For `CCc1cnc(N)nc1NCCn1cc(Cl)cn1`, the INHIBITION turned out to be 30.4%. Turning to `Cc1nn(-c2ccccc2)c2c1c(C(F)F)cc(=O)n2CC(=O)O`, the INHIBITION is reported as 36.35%.

For the molecule `CC(C)(C)NC(=O)Cn1nc(C2CC2)cc(C(F)(F)F)c1=O`, the INHIBITION turned out to be 28.7%. With `COc1ccc(CNCCC(=O)N2CCc3sccc3C2)cc1O`, the INHIBITION turned out to be 76.2%. Consider `CCn1ncc2c1CN(C(=O)c1ccc3c(c1)OCO3)CC2COC` (stereo unspecified), for which the INHIBITION came out at 50.7%.

As for `CNCc1cc(C)n(-c2ccccc2OC)c1C`, the INHIBITION is listed as 70.3%. As to `O=c1c(S(=O)(=O)N2CCCC2)cccn1Cc1ccccc1Cl`, the INHIBITION is 29.6%.

As to `O=C(Cc1c[nH]c2ccccc12)N1CCC(Nc2cccnn2)CC1`, the INHIBITION stood at 21.8%. With `CC(=O)N1CCC(Nc2ccc(Br)cc2C#N)C1` (stereo unspecified) the figure was 7.39%; with `COc1cccc(CNCC2(COc3cccnc3)C[C@@H](O)[C@@H](O)C2)c1` (stereo partly specified), 46.4%. Regarding `CC1COCCN1Cc1nc(-c2cccs2)no1` (stereo unspecified), the INHIBITION is recorded as 22.9%. In the case of `NC(=O)C1CCN(CCc2ccc(NCc3cccnc3)cc2)CC1`, the INHIBITION worked out at 25.3%.

Consider `COCCCN1CC2(CCN(C(=O)Cc3csc(C)n3)CC2)CC1=O`, for which the INHIBITION was -44.8%. On to `CC(C)Oc1ncccc1CNC(=O)Nc1ccccn1`, for which the INHIBITION is on record as -17.6%. For the molecule `N#Cc1c(N2CCCCC2)nsc1-c1cccnc1`, the INHIBITION is -0.621%. On to `CCN(CC)Cc1cc(=O)n2c(n1)CN(S(=O)(=O)C1CC1)CCC2`, for which the INHIBITION turned out to be -3.26%. In the case of `COCc1nc(C(=O)N2CCCC(n3ccnc3)C2)cs1` (stereo unspecified), the INHIBITION came to 59%.

In the case of `NS(=O)(=O)CCNC(=O)C1(c2ccccc2)CC1`, the INHIBITION stood at 19.6%.

For the molecule `C1CC(CN2CC[C@@H]3O[C@@H](c4nnc(C5CC5)o4)C[C@H]3C2)CCO1`, the INHIBITION is recorded as 14.5%. Turning to `COCC(=O)N1CC[C@H]2C[C@H](c3nc(C)no3)O[C@@H]2C1`, the INHIBITION is listed as -41.2%.

On to `O=C(NCC1CCS(=O)(=O)C1)c1ccc(NC(=O)c2ccco2)cc1` (stereo unspecified), for which the INHIBITION stood at 18.6%. Turning to `CC(C)c1nnc2n1CCN(Cc1nc(-c3ccoc3)no1)C2`, the INHIBITION turned out to be 17.45%. With `CNS(=O)(=O)c1cccc(CNc2ccc(C#N)cn2)c1` the figure was -14.9%; with `CS(=O)(=O)CCN1CCCC1c1noc(C2CC2)n1` (stereo unspecified), -38.2%. As to `CC(C)(C)c1ncc(CNCC2CN(C3CC3)CCO2)s1` (stereo unspecified), the INHIBITION was 37.7%.

As to `Cc1ccc2c(c1)C(=O)CC1(CCN(Cc3ccccc3)CC1)O2`, the INHIBITION worked out at -13.2%. As to `CCCN1CCCN(C(=O)c2ccc(Oc3cccnc3)cc2)CC1`, the INHIBITION is reported as 61%.

Take `Cc1ccc(NC(=O)[C@H]2C[C@H](C(=O)O)CN(CC3CC3)C2)cn1`: the INHIBITION was found to be 39.4%. Take `CCc1nnc(C2Cc3ccccc3CN2Cc2cc(C)on2)o1` (stereo unspecified): the INHIBITION stood at 68.1%. Regarding `Cn1cnc(S(=O)(=O)N2CC3(CCN(CC4CC4)C3)C2)c1`, the INHIBITION is 67.5%. With `CS(=O)(=O)c1snnc1C1CCCN(Cc2ccncc2)C1` (stereo unspecified) the figure was 9.93%; with `O=C(CCn1ccc2ccccc21)N1CCC(Nc2cccnn2)CC1`, -35.2%. On to `O=C(COc1cccc(F)c1)N1CCCCC1c1ccn2ccnc2n1` (stereo unspecified), for which the INHIBITION was 1.11%.

Take `Cc1nc(C2CCCN(C(=O)c3ccc(S(C)(=O)=O)cc3)C2)no1` (stereo unspecified): the INHIBITION is -29.8%. As for `O=C(CNC(=O)C1CC1)NCc1ccc(Cl)s1`, the figure is -56.4%. With `Cc1ccccc1-c1noc(CN2CCC(c3ccn[nH]3)CC2)n1`, the INHIBITION was determined as -7.46%. As for `CC(NCC1CCN(CCO)CC1)c1cccc(Cl)c1` (stereo unspecified), the figure is 40.4%; as for `O=C(c1cc(=O)n(-c2ccccc2)[nH]1)N1CCCC(c2ccn[nH]2)C1` (stereo unspecified), 55%; as for `COc1ncc(CN2C[C@@H]3C[C@@H](O)CN3C[C@@H]2Cc2ccccc2)cn1`, 33.8%. For the molecule `C[C@H]1C[C@H]2CN(S(=O)(=O)c3ccc(F)cc3)CC[C@@H]2O1`, the INHIBITION is -1.12%. For the molecule `CC(C)N1CCc2[nH]nc(C(=O)N3CCOCC3)c2C1`, the INHIBITION was found to be -1.12%. With `Cn1ncc(N2CCN(Cc3ccc(S(C)(=O)=O)cc3)CC2)cc1=O`, the INHIBITION turned out to be 27.6%.

In the case of `CNC(=O)C1CN(Cc2cc(C)on2)CCN(C(C)=O)C1` (stereo unspecified), the INHIBITION is listed as -21.6%.

For the molecule `COc1ccc(CCN(C)CCS(=O)(=O)c2ccc(Cl)cc2)cc1OC`, the INHIBITION amounted to 63.7%. As for `Cc1ccc(N(CCC#N)C(=O)CN2CCCC2c2ccsc2)cc1` (stereo unspecified), the INHIBITION is given as 3.45%.

In the case of `Cc1ncsc1CN1CC[C@H]2C(=O)N(c3ccccc3)CCO[C@H]2C1`, the INHIBITION is listed as 23.3%. Regarding `CCCc1n[nH]c(C2CN(C(=O)CCc3cscn3)CCO2)n1` (stereo unspecified), the INHIBITION was 25.3%. For the molecule `Cc1noc(C)c1CN1CCc2ncc(CN(C)C)n2CC1`, the INHIBITION was 57.1%. `Cc1nc(N(C)C2CCCCC2)ncc1C(C)NC(=O)c1cccnc1` (stereo unspecified): the INHIBITION turned out to be 77.5%. For the molecule `CC(C(=O)N1CCCC1)N1CCN(c2ncc(Cl)cn2)CC1` (stereo unspecified), the INHIBITION is given as 13.8%. With `CC1(C)CC(N(Cc2ccccc2)Cc2ncc[nH]2)CC(C)(C)N1` the figure was 10.26%.

On to `CCC(CNC(=O)COC)Oc1cccc(F)c1` (stereo unspecified), for which the INHIBITION came out at 26.7%.

For `O=C(CSc1nncs1)N1CCN(Cc2ccc(Cl)s2)CC1`, the INHIBITION is on record as 2.37%.

As to `Cc1nonc1OCCNc1ncnc2sc3c(c12)CCNC3`, the INHIBITION is listed as 6.94%. Consider `Cc1ccc(C2(O)CCN(Cc3nc(C)n4ccccc34)CC2)nc1`, for which the INHIBITION was 26.1%. As to `CCOc1ccccc1C(=O)NCCc1ccoc1`, the INHIBITION is on record as 32.4%. Regarding `CC(C)c1nnc2n1CCN(C(=O)c1cn(-c3ccccc3)nn1)C2`, the INHIBITION is recorded as 21.1%. Consider `Cc1cnc(C(=O)NC(CN2CCCC2=O)c2ccccc2)cn1` (stereo unspecified), for which the INHIBITION came out at -15.543%.

For `CN(CC(=O)N1CCCN(Cc2cscn2)CC1)c1cnccn1`, the INHIBITION is 13.9%. `Cc1cccc(C(=O)N2CC[C@H]3C[C@@H](C)O[C@@H]3C2)n1`: the INHIBITION is given as 7.31%.

As for `O=C(c1coc(COc2cccc3cnccc23)n1)N1CCCCCC1`, the INHIBITION was 84.1%. Turning to `CCOCCOC(C)C(=O)Nc1nccn1Cc1ccccc1` (stereo unspecified), the INHIBITION is listed as 89.6%. On to `COCCN1C(=O)C[C@@H]2[C@H]1CCN2C(=O)c1ccc[nH]1`, for which the INHIBITION came out at -14.4%.
